Data reported in PubChem BioAssay AID977607 (Broad Institute, 2014).
In all, about 1,500 compounds went through this assay and about 460 (31%) were called active. Inconclusive results (about 1%) are left out.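 How the source made its calls: active means curve reaches 40% activation over neutral controls at an AC40 no higher than the top valid tested concentration; inconclusive means no clear call, values can overlap the other calls; inactive means signal moving opposite to the expected increase, and the rest.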 The list is a sample of the results. Results with a measured potency or affinity are listed apart.

Assay: GLuc-reported insulin release enhancers, glucose-stimulated beta cells – cell-based, INS-1E, Gaussia luciferase, luminescence, cherry-pick, set 2, dose response (AID 977607);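 further: 0% = median of the plate neutral control wells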
Conditions: INS-1E GLuc insulin secretion reporter, 2-3 h, active compounds read high; at 35 µM, 100% = signal doubled over neutral wells unless noted

Max activation, inactive:
Cc1ccc(C)c(S(=O)(=O)Nc2ccc(C(=O)N3CCC3)cc2)c1 27.7%, Cc1c(-c2cccc(Cl)c2)nc2ccccc2c1C(=O)NC1CC1 35.1% [at 1.2 µM, 100% = signal doubled over neutral wells], Cc1cc(C)cc(Cn2c3ccc(NC(=S)NCc4ccccc4F)cc3c(=O)n2C)c1 -51.1%, O=c1c2[nH]cnc2n(-c2ccc(F)cc2)c(=O)n1Cc1ccccc1 25.9% [at 0.42 µM, 100% = signal doubled over neutral wells], COC(=O)c1cccc(-n2c(=O)n(Cc3ccccc3)c(=O)c3[nH]cnc32)c1C 38.9% [at 11 µM, 100% = signal doubled over neutral wells], CN(Cc1ccccc1)c1ncnc2[nH]ncc12 19.1% [at 3.8 µM, 100% = signal doubled over neutral wells], CC(O)c1nc2ccccc2n1C1CCCCC1 (configuration not stated) -13.8% [at 3.8 µM, 100% = signal doubled over neutral wells], Nn1c(C2CCCCC2)nc2ccccc2c1=O -24.8% [at 0.42 µM, 100% = signal doubled over neutral wells], O=C(O)COc1ccc2c3c(c(=O)oc2c1)CCC3 -18%, CCOC(=O)Cc1cc(=O)n2[nH]c(-c3ccc(C)cc3)cc2n1 26.5% [at 0.015 µM, 100% = signal doubled over neutral wells], O=C(CCS(=O)(=O)c1ccc(Cl)cc1)Nc1ccc(N2CCOCC2)cc1 26.5% [at 0.0016 µM, 100% = signal doubled over neutral wells], CCOc1ccc(CCNC(=O)CCC(=O)c2cccs2)cc1OCC -10.4% [at 0.0016 µM, 100% = signal doubled over neutral wells], C=CCNC(=O)c1cc(-c2ccc3c(c2)OCO3)on1 -23.5%, O=C(NCCc1ccccc1)c1cc(-c2ccc3c(c2)OCO3)on1 -16.8% [at 0.015 µM, 100% = signal doubled over neutral wells], CC(=O)Cc1nsc(NC(=O)c2ccc(-c3cccc(Cl)c3)o2)n1 -41.3%, CCOc1cccc2cc(C(=O)Nc3cc(C)on3)c(=O)oc12 -15.3% [at 0.42 µM, 100% = signal doubled over neutral wells], CCc1cc2c(COC(=O)c3cccc(S(C)(=O)=O)c3)cc(=O)oc2cc1O -21.8%, COCCNc1nc(NCCCN2CCCC2=O)c2sccc2n1 -21.2% [at 0.005 µM, 100% = signal doubled over neutral wells], CN(C)c1ncnc2sc(-c3ccccc3)cc12 75.3%, CCOC(=O)c1cnc2c(cnn2C)c1Oc1ccc(OC)cc1 -8.37% [at 0.135 µM, 100% = signal doubled over neutral wells], C=C(C)n1c(=O)n(Cc2ccccc2C)c2ccccc21 -20.9% [at 0.0016 µM, 100% = signal doubled over neutral wells], COc1ccc(CC(=O)OCC(=O)N2CCc3ccccc32)cc1OC -17.9% [at 0.135 µM, 100% = signal doubled over neutral wells], COc1ccc(CN(C)C(=O)CCN=C2NS(=O)(=O)c3ccccc32)c(OC)c1 -22.4% [at 0.015 µM, 100% = signal doubled over neutral wells], O=C1Nc2ccccc2N(C(=O)c2ccc3ccccc3c2)C1c1nc2ccccc2[nH]1 (configuration not stated) -24.4% [at 11 µM, 100% = signal doubled over neutral wells], CC1=C(C(=O)N2CCOCC2)CC(CC(=O)NCCCN(C)C)C(=O)N1CCCN1CCCC1=O (configuration not stated) -20.9%, Cc1cc(Br)ccc1NC(=O)CN(C)C(=O)C1CSC2(C)CCC(=O)N12 (configuration not stated) -12.1% [at 0.015 µM, 100% = signal doubled over neutral wells], O=S(=O)(c1ccc(Cl)nc1)N1CCc2ccccc21 -28.1%, COc1ccc(S(=O)(=O)N2CCc3ccccc32)cc1C(=O)Nc1cccnc1 -10.3% [at 3.8 µM, 100% = signal doubled over neutral wells], COc1cc(C(=O)O)ccc1OCc1ccccc1 -15.4% [at 0.42 µM, 100% = signal doubled over neutral wells], CCc1ccc(N(C2C=CS(=O)(=O)C2)S(=O)(=O)c2ccccc2)cc1 (configuration not stated) -8.85% [at 0.015 µM, 100% = signal doubled over neutral wells], CCCc1nnc2c(N(C)S(=O)(=O)c3ccc(C)cc3)nc3ccccc3n12 -17% [at 0.005 µM, 100% = signal doubled over neutral wells], COc1ccc(Nc2c3c(nc4ccccc24)CCC3)cc1 -16.4% [at 0.046 µM, 100% = signal doubled over neutral wells], c1csc(CNc2nc(Oc3ccncc3)c3sccc3n2)c1 -17.1% [at 0.0016 µM, 100% = signal doubled over neutral wells], CN1CCCCC(NC(=O)c2ccccc2)C1=O (configuration not stated) -13.5% [at 0.42 µM, 100% = signal doubled over neutral wells], COc1ccc(S(=O)(=O)Nc2ccc3c(c2)OCO3)cc1OC -21.1%, Cc1cccc(C)c1-n1nnnc1C1(C)CCC(=O)N1Cc1cccs1 (configuration not stated) 25.2%, CCOc1cc(CNc2cccc3[nH]c(C)nc23)ccc1OC -11.6% [at 0.0016 µM, 100% = signal doubled over neutral wells]
